The source of these data is PubChem BioAssay AID493056 (National Center for Advancing Translational Sciences (NCATS), 2011).

“And” between values parts separate entries of the source, which are not always exact repeats. Equal values may be shown once. The whole screen tested about 360,000 compounds, of which about 2,400 (0.67%) were called active. Cut-off read from the data, not from the text of the source: active = enhancement above about 30%; inactive = the rest. The entries come from a sample that favours actives as a whole. Some structures have more than one record in an assay (separate samples or runs), and their calls can disagree.

Thyrotropin-releasing hormone receptor (Homo sapiens), sequence (P34981 whole entry, looked up): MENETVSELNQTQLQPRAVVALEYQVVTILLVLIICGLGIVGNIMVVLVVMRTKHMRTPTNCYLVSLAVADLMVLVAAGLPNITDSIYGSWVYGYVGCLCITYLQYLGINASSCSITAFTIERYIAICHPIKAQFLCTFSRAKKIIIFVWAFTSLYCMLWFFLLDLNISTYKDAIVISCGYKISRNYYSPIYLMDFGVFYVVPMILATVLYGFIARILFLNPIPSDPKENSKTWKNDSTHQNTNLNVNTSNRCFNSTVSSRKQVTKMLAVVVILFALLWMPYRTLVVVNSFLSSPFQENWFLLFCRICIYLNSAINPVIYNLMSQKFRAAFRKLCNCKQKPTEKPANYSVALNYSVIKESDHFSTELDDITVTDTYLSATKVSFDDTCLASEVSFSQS

The target in this assay is Thyrotropin-releasing hormone receptor (Homo sapiens) (UniProt P34981). Description: qHTS for Small Molecule Agonists and Allosteric Enhancers of Human TRH Receptor: Primary Screen for Enhancers. Note: 0% is about no effect. The conditions noted are these: TRHR cells, fluo-8 calcium fluorescence, EC20 TRH enhancement; at 2 µM; stronger effect = higher value. The method in brief:
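TRHR-expressing cells loaded with fluo-8 calcium dye were read kinetically (ex 480/em 530) during compound addition, then stimulated with an EC20 of TRH (10 nM final). Enhancement of the Gq-mediated intracellular calcium response was scored.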
For orientation: Quantitative high-throughput screening tests each substance at several concentrations.
Take `Cc1ccc(OC(=O)CSc2nnc(-c3cccs3)o2)cc1`: the enhancement is -4.22% (inactive).

On to `CCCc1cc(=O)[nH]c(SCC(=O)N2C(C)CCCC2C)n1` (stereo unspecified), for which the enhancement was 6.92% (inactive).

Take `CCOc1ccc(NC(=O)c2cc3c(=O)n(Cc4cccs4)ccc3nc2C)cc1`: the enhancement was 2.83% (inactive).

Turning to `Cc1cccc(Cc2c(C)nc3nc(SCc4ccccc4Cl)nn3c2C)c1`, the enhancement is -3.69% (inactive).

In the case of `Cc1cc(Br)ccc1NC(=S)NC1CCCC1`, the enhancement was 36% (active).

Regarding `CCOc1ncccc1C(=O)OCC(=O)N1c2ccccc2CC1C` (stereo unspecified), the enhancement is 156% (active).

`COc1ccc(S(=O)(=O)c2cn(C)c3cc(N4CCCCC4)c(F)cc3c2=O)cc1`: the enhancement is 7.82% (inactive).

For `CCOC(=O)c1ccc(-n2c(CCC(=O)O)ccc2-c2ccccc2)cc1`, the enhancement was -12.3% (inactive) and 10.9% (inactive).

For the compound `CCOc1ccc(NC(=O)C2CCN(S(=O)(=O)c3cc(-c4noc(C)n4)ccc3C)CC2)cc1`, the enhancement was 0.0598% (inactive).

For the compound `CN(C)c1ccc(C(=O)NCC(=O)OC(C(=O)Nc2cc(C(F)(F)F)ccc2Cl)c2ccccc2)cc1` (stereo unspecified), the enhancement was -3.56% (inactive).

With `Cc1ccc(NC(=O)c2cn3c4c(ccc(Cl)c4c2=O)OC(C)C3)cc1C` (stereo unspecified), the enhancement is 6.65% (inactive).

Consider `COc1cccc(C(=O)NC2CCN(C#N)CC2)c1`, for which the enhancement is -0.807% (inactive).

In the case of `COc1ccccc1N1CCN(C(=O)C2Cc3ccccc3CN2C(=O)c2ccco2)CC1` (stereo unspecified), the enhancement was 6.6% (inactive).

With `CCOC(=O)CSc1nccc(N(C)C)c1C#N`, the enhancement is 36.1% (active).

As for `COc1ccc(-c2cc(-c3ccccc3)nc3c2COc2ccc(Cl)cc2-3)cc1`, the enhancement was 2.02% (inactive).

`COc1ccc(Cc2n[nH]c(=S)n2NC(=O)Nc2ccc(C)cc2)cc1`: the enhancement is -6.6% (inactive).

As for `Cc1ccc(NC(=O)CN2c3ccccc3S(=O)(=O)c3ccccc32)cc1F`, the enhancement is 10.5% (inactive).

With `Cn1c(=O)n(Cc2c(F)cccc2Cl)c(=O)c2c1nc1n2CCN1c1ccc(F)cc1`, the enhancement is 0.582% (inactive).

Consider `CCOC(=O)c1ccccc1NC(=O)CCc1c(C)nc2c(c1C)c(=O)n(C)c(=O)n2C`, for which the enhancement was -7.61% (inactive).

As to `C1=C(N2CCOCC2)/C(=C/c2nc3ccccc3[nH]2)CC1`, the enhancement is 3.98% (inactive).

Consider `Cc1cc(C)cc(NS(=O)(=O)c2ccc(-c3cc(C)no3)s2)c1`, for which the enhancement was -5.49% (inactive).

`CC1COc2ccccc2N1C(=O)c1cccnc1Cl` (stereo unspecified): the enhancement was 30.7% (active).

Consider `COc1ccc(Cn2c(C(=O)O)c(CNCc3cccc(OC)c3)c3ccc(C)cc32)cc1`, for which the enhancement was 4.01% (inactive).

For the compound `O=C(Nc1ccccc1N1CCOCC1)c1ccncc1`, the enhancement was 6.76% (inactive).

Take `CC1=C(C)CC(C(=O)NC(C)CCc2ccccc2)C(C(=O)O)C1` (stereo unspecified): the enhancement is 46.8% (active).

As for `Cc1cc(C)c2oc(C(=O)Nc3ccc(S(=O)(=O)N4CCCCCC4)cc3)cc(=O)c2c1`, the enhancement was 48.6% (active).

`O=C(CSc1ncc(CO)n1Cc1ccc(F)cc1)NCc1ccco1`: the enhancement is -2.31% (inactive).

As to `CC(CCc1ccccc1)NC(=O)c1cnc(Cl)c(Cl)c1` (stereo unspecified), the enhancement is -11.8% (inactive).

In the case of `Cc1ccccc1CSc1nc2c([nH]c3ccccc32)c(=O)n1C`, the enhancement is -2.07% (inactive).

Regarding `Oc1c(Br)cccc1/C=N/Nc1c(F)c(F)c(F)c(F)c1F`, the enhancement is 35.3% (active).

Regarding `CCCn1c(C2CCCN2c2nc(-c3ccc(OC)cc3)cs2)nc2ccccc21` (stereo unspecified), the enhancement was -1.81% (inactive).

Regarding `COc1ccc(-c2c3c(=O)n(C)c(=O)n(C)c3c3c(C)nc4ccccc4n23)cc1`, the enhancement is -1.08% (inactive).

For the compound `CCCNC(=O)c1ccc(N2CCC3(CC2)CC(c2cccc(Br)c2)=NO3)c(NC(=O)c2ccco2)c1`, the enhancement was 35.5% (active).

In the case of `Cc1cc(C)c2oc(C(=O)Nc3c(C(=O)Nc4ccccc4)oc4ccccc34)cc(=O)c2c1`, the enhancement is -1.76% (inactive).

With `CCC(=O)N1CCc2cc(S(=O)(=O)NC(C(=O)NCCc3ccc(C)cc3)C(C)C)ccc21` (stereo unspecified), the enhancement is 18.2% (inactive).

Turning to `Cc1ccc(S(=O)(=O)N(CC(=O)Nc2ccc(Cl)cc2Cl)c2ccccc2C)cc1`, the enhancement is -0.851% (inactive).

In the case of `COc1ccc(NC(=O)CC2COc3ccccc3O2)c(OC)c1` (stereo unspecified), the enhancement is -4.66% (inactive).

In the case of `COc1ccc(C2Sc3ccccc3NC3=C2C(=O)c2ccccc23)c(OC)c1OC` (stereo unspecified), the enhancement is -4.93% (inactive).

As for `COc1ccccc1C(=O)N(Cc1ccc(C)o1)C1CCS(=O)(=O)C1` (stereo unspecified), the enhancement was 0.844% (inactive).

Regarding `O=C(CNC(=O)c1ccc(Cl)cc1Cl)NCC(=O)Nc1ccccc1N1CCOCC1`, the enhancement is 31.1% (active).

Take `CN(C)c1ccnc(Oc2ccc(F)cc2)c1C#N`: the enhancement is 4.36% (inactive).

For the compound `O=c1c2cccnc2n(Cc2cccc(F)c2)c(=O)n1Cc1ccccc1Cl`, the enhancement is -4.81% (inactive).

As to `O=C(C1COc2ccccc2O1)N(Cc1cccnc1)c1nc2c(F)cc(F)cc2s1` (stereo unspecified), the enhancement is -1.37% (inactive).

As to `Cc1cccc(-c2nc(SCC(=O)Nc3cc(C)on3)c3c(=O)n(C)c(=O)n(C)c3n2)c1`, the enhancement was 2.9% (inactive).

Turning to `COc1cc(OC)cc(C(=O)NCCc2csc3nc(-c4ccccc4F)nn23)c1`, the enhancement was -2.81% (inactive).

Take `CSc1ncc(C(=O)NCc2ccccc2Cl)c(C(F)(F)F)n1`: the enhancement was -4.14% (inactive).

With `COc1ccccc1Nc1c2c(nc3ccc(NC(=O)/C=C/c4cc(OC)c(OC)c(OC)c4)cc13)CCCC2`, the enhancement is 0.792% (inactive).

Take `Cc1nc(NC(=O)CN(C)S(=O)(=O)c2ccc(Cl)cc2)sc1C`: the enhancement is 4.55% (inactive).

For `Cc1ccc(Cn2ncc3c4sc(C)cc4n(C)c3c2=O)c(C)c1`, the enhancement is 4.39% (inactive).

On to `CC(C)(C)OC(=O)N1CCC(c2c(C(=O)NCc3ccccn3)cnn2-c2ccc(F)cc2)CC1`, for which the enhancement is 0.916% (inactive).

As for `Cc1ccc(CN(C(=O)COc2ccc(Cl)cc2C)C2CCS(=O)(=O)C2)o1` (stereo unspecified), the enhancement is 1.47% (inactive).

For `CC(=O)N1CCN(CC(=O)Nc2ccc(C)c(F)c2)CC1`, the enhancement was 47.8% (active).

`CCCCCn1c(CCNC(=O)c2ccc(F)cc2)nc2ccccc21`: the enhancement was -6.28% (inactive).

On to `CCOc1ccc(C(=O)c2cn(Cc3ccccc3OC)c3ccc(F)cc3c2=O)cc1`, for which the enhancement was -0.366% (inactive).

With `COc1cc(C(=O)NCC(=O)NCCSc2ccc(Br)cc2)cc(OC)c1OC`, the enhancement is 1.93% (inactive).

For the compound `O=C(COc1ccccc1Cl)N1CCCCCCC1`, the enhancement was -0.869% (inactive).

For the compound `COc1ccc(NC(=O)CSc2ncnc3[nH]ncc23)cc1`, the enhancement was 3.87% (inactive).

For `O=C(NC1CCCCC1)c1ccc(Cn2c(SCc3ccccc3)nc3cccnc32)cc1`, the enhancement was 7.91% (inactive).

With `COc1ccccc1-c1nnc(C2CCN(C(=O)c3ccc(Cl)cc3)CC2)o1`, the enhancement is 49.9% (active).

Take `CC12CCC(C(=O)N3CCN(c4ncccn4)CC3)(c3nc4ccccc4nc31)C2(C)C` (stereo unspecified): the enhancement is -2.73% (inactive).

Turning to `Cc1ccc(C)c(N2CCN(CCCNC(=O)Nc3ccc(Cl)cc3)CC2)c1`, the enhancement was 2.7% (inactive).

Consider `CC(C)C1Nc2c(C(=O)O)cccc2C(Nc2ccccc2C(=O)O)C1(C)C` (stereo unspecified), for which the enhancement was 30.3% (active).

For the compound `N#Cc1nc(Nc2cc(F)cc(Cl)c2)nc(NC2CCCC2)n1`, the enhancement is -2.09% (inactive).

In the case of `CCOC(=O)CNC(=O)c1cc2c(=O)n3cccc(C)c3nc2s1`, the enhancement is -2% (inactive).

With `Cc1c(C(=O)Nc2cccc(Cl)c2)oc2ccc(S(=O)(=O)N3CCOCC3)cc12`, the enhancement is -6.24% (inactive).

As to `COc1ccc(Cl)cc1NC(=O)CN(C)Cc1ccc(OC)c(OC)c1`, the enhancement was 56.6% (active).

Take `COc1ccc(C(=O)N2CCC(c3nc4ccccc4o3)CC2)cc1`: the enhancement was 6.96% (inactive).

On to `O=C(Nc1ccc(F)cc1)c1cccnc1N1CCOCC1`, for which the enhancement is -2.71% (inactive).

Regarding `O=c1[nH]n2c(=O)c3c([nH]c2c1N=Nc1ccccc1)CCC3`, the enhancement is 31.1% (active).

Regarding `Cc1ccc(C)c(N2CCN(S(=O)(=O)c3ccc4c(c3)C(C(C)C)C(=O)N4)CC2)c1` (stereo unspecified), the enhancement was -4.92% (inactive).

On to `CC(=O)N1CCN(C(=O)c2cc(-c3ccc(Cl)s3)nc3ccccc23)CC1`, for which the enhancement was 2.16% (inactive).

For the compound `O=C(CC1CCCCC1)NCc1ccco1`, the enhancement was 14.2% (inactive).

Consider `Cc1ccc(-n2cnc3cc(C(=O)NCCC4=CCCCC4)ccc32)cc1Cl`, for which the enhancement is -5.29% (inactive).

On to `CCOc1ccc(C(NC(=O)c2cc(OC)c(OC)c(OC)c2)c2cc(Cl)c3cccnc3c2O)cc1` (stereo unspecified), for which the enhancement was 8.01% (inactive).

As to `CCc1ccc(NC(=O)c2cc(S(=O)(=O)NC3CCCCCC3)ccc2F)cc1`, the enhancement is 3.53% (inactive).

Turning to `COc1ccc(/C(O)=C2/C(=O)C(=O)N(CCCN(C)C)C2c2ccccc2)cc1OC` (stereo unspecified), the enhancement is 7.56% (inactive).

For the compound `N#Cc1c(N)nc2c3c(sc(=N)c2c1N)NC(=O)CC3c1ccccc1Cl` (stereo unspecified), the enhancement was 2.83% (inactive).

As for `CN(C)c1ccc(Nc2c3c4c(cccc4n(C)c2=O)C(=O)c2ccccc2-3)cc1`, the enhancement was 30.8% (active).

`CCCCOc1ccc(C(=O)Nc2cccc(-c3nc4ccccc4o3)c2C)cc1`: the enhancement was 36% (active).

As to `CCCCn1c(N)c(N(CCOC)C(=O)c2cccc(S(=O)(=O)N(C)c3ccccc3)c2)c(=O)[nH]c1=O`, the enhancement is -3.31% (inactive).

For the compound `CCc1nc2c(cnn2-c2ccc(C)cc2)c(=O)n1-c1ccc(C)cc1`, the enhancement was -4.12% (inactive).

Turning to `CCOc1ccc(CNC(=O)c2ccc3nc(CC)c(CC)nc3c2)cc1OC`, the enhancement is 1.32% (inactive).

Turning to `COc1ccc(-n2cnnc2SCC(=O)Nc2cccc(S(N)(=O)=O)c2)cc1`, the enhancement was 17.5% (inactive).

`CCOc1ccc(CNC(=O)c2cc(=O)[nH]c3ccc(S(=O)(=O)N4CCCCC4)cc23)cc1`: the enhancement was 5.17% (inactive).

For the compound `O=C(Cn1c[n+](CC(=O)c2ccc([N+](=O)[O-])cc2)cn1)c1ccc([N+](=O)[O-])cc1`, the enhancement was -6.86% (inactive) and 34.2% (active).

As for `O=C(COC(=O)c1ccccc1Br)Nc1nnc(-c2ccccc2)o1`, the enhancement is 32.2% (active).

For the compound `CCCCNC(=O)C1CCCN(c2nnc(C)c3c(C)n(-c4ccc(Cl)cc4)nc23)C1` (stereo unspecified), the enhancement was -2.23% (inactive).

Turning to `Cc1ccc(C(=O)NC2CCN(C#N)CC2)cc1`, the enhancement is -0.515% (inactive).

As to `Cc1cc(C)cc(NC(=O)CCCc2nc(-c3ccccc3Cl)no2)c1`, the enhancement is -21.4% (inactive).

For the compound `COc1ccc(-c2[nH]c3c(c2-c2c(-n4cccc4)n(C)c(=O)n(C)c2=O)c(=O)n(C)c(=O)n3C)cc1`, the enhancement is 31.9% (active).

Take `O=c1cc(CSc2ncn[nH]2)[nH]c2ccc(F)cc12`: the enhancement is 0.991% (inactive).
